Assay outcomes (PubChem BioAssay)
Only some compounds are listed: those with a hit (about 2% of all), similar ones and a draw of the others.
CHT block: inhibitors of human choline transporter CHT. Q9GZV3. CHT-expressing cells, membrane potential dye, choline response; hits give low values. B-score at 10 µM. hit rate 0.86% among 310,000. AID 488975;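 active = B-score over 3 SD under the library average, and starting fluorescence ratio not unusually high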;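 also: choline stimulus applied at its EC90 after an EC20 pre-addition; B-score computed on integrated fluorescence ratio after choline addition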
Target sequence (Q9GZV3 whole entry, looked up): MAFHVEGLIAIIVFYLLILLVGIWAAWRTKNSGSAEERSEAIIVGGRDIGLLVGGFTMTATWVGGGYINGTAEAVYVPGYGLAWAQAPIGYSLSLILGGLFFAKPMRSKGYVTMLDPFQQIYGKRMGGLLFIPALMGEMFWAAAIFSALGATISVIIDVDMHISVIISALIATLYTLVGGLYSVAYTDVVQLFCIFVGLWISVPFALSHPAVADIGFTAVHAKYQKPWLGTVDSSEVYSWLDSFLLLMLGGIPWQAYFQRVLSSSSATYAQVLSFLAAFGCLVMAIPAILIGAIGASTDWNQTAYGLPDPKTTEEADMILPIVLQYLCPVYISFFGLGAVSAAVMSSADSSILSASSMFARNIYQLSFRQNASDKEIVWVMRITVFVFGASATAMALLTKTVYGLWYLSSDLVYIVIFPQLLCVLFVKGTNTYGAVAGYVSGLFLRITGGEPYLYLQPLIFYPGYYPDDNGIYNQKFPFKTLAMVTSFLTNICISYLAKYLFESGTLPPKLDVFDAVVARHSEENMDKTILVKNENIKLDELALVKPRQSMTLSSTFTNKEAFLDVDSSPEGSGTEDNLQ
PGE2 EP2 inh: blocks the human prostaglandin E2 receptor EP2 | P43116 | inhibition, % at 25 µM | C6 glioma cells expressing human EP2, cAMP TR-FRET; cells stimulated with saturating PGE2 | hit rate 0.52% among 260,000 | AID 1422;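 active = percent inhibition above 40 after rounding to a whole number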;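 also: rat C6 glioma host cells with rolipram phosphodiesterase inhibitor present; the protocol text gives 20 µM as final concentration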
CHT PAM: allosteric activators of human choline transporter CHT. CHT-expressing cells, membrane potential dye, choline EC20; hits give high values; LV-AA mutant CHT in HEK293 cells. B-score at 10 µM. hit rate 0.49% among 310,000. AID 488977;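 active = initial fluorescence not abnormally high and integrated response B-score, plate-corrected, over 3 SD above library mean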
EP2 mod: modulates human prostaglandin E2 receptor EP2 signaling. hit rate 0.83% among 260,000. induction, % at 25 µM. EP2-expressing cells, cAMP HTRF FRET, PGE2 co-stimulation. P43116;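 active = compounds whose cAMP rise, as percent of the full-agonist control response, exceeds 60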;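 also: rat C6 glioma line stably carrying human EP2 under a CMV promoter; the protocol text gives 20 µM as final concentration; 100% = response of wells given 1 µM PGE2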
CHT activ conf: confirmation of human choline transporter (CHT) activators; hit rate 91% among 2,500; shares compounds with CHT PAM; activation, % at 10 µM; CHT-expressing cells, membrane potential dye fluorescence (FDSS); % of choline EC20–EC90 response window; HEK293 expressing CHT LV-AA mutant; choline added at its EC20;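 active = primary screen active, with duplicate mean activation above negative control mean plus 3 SD, cut at about 11% in these data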
HEK293 MP dye: counter-screen for CHT activators: effect in parental HEK293 cells; hit rate 62% among 2,500; membrane potential dye fluorescence (FDSS); measured after EC20 choline addition; ratio readout change at 10 µM, hits read low; shares compounds with CHT PAM;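 active = duplicate-averaged ratio beyond 3 SD from buffer wells, up or down, though filed actives are nearly all decreases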
Numbers without * were called inactive; i = inactive; x = no result given.

SMILES | CHT block | PGE2 EP2 inh | CHT PAM | EP2 mod | CHT activ conf | HEK293 MP dye
CCOC(=O)c1c(C)n(-c2ccc(C)cc2)c2ccc(O)c(CN(C)C)c12 | i | 9.2 | 8.76* | -42.9 | 15.2* | i
COc1cc(OC)c(OC)cc1/C=N/NC(=O)c1ccc(=O)n(C)c1 | i | 8.4 | i | -9.3 | 43.0* | -28.9*
Cc1ccc(S(=O)(=O)NCCC(=O)O)cc1 | i | 16.2 | i | 7.3 | x | x
Cc1csc(NC(=O)C(C)N2C(=O)c3ccccc3S2(=O)=O)n1 (stereo unspecified) | i | x | i | x | 10.7* | i
Cc1cccn2c1nc(=S)n2C(=O)c1ccco1 | i | 5.5 | i | 22.8 | 26.7* | -20.9*
CCN(CC)S(=O)(=O)c1cnccc1N1CCN(c2cccc(Cl)c2)CC1 | i | 16.9 | 9.33* | -59.1 | 12.8* | i
CC1=NC(C)(C)Cc2c(C)cccc21 | i | 3.8 | i | -19.7 | x | x
CC1(C)CC(N2CCN(c3ccccc3)CC2)=CC(=[N+]2CCCC2)C1 | i | 10.5 | i | 9.2 | 40.8* | i
CC1=Nc2cccc3cccc(c23)N1C | i | 9.2 | 7.37* | -31.8 | 58.5* | -70.8*
O=C(Nc1ccc(F)cc1)N(Cc1cc2cc3c(cc2[nH]c1=O)OCCO3)CC1CCCO1 (stereo unspecified) | x | 8.9 | x | -10.3 | x | x
Cc1cc(-c2ccccc2)cc(-c2ccccc2)[n+]1C | i | -0.2 | 6.76* | -21.4 | 79.2* | -22.5*
O=C(c1nccc2ccccc12)N1CCn2ncnc2C1 | x | 7.0 | x | -23.5 | x | x
COc1ccc(C(O)c2nccc3cc(OC)c(OC)cc23)cc1OC (stereo unspecified) | i | 6.5 | 9.21* | -20.8 | 59.0* | -74.3*
Clc1ccc(-n2cccc2CN2CCc3c([nH]c4ccccc34)C2c2ccccn2)nc1 (stereo unspecified) | i | 6.0 | 7.04* | -11.2 | 40.1* | i
O=[N+]([O-])c1ccc(N2CCCCCC2)c(S(=O)(=O)N2CCCCC2)c1 | i | 14.0 | i | 39.8 | x | x
CCOC(=O)c1ccc2ncc(C(=O)OCC)c(NCCN3CCOCC3)c2c1 | i | x | i | x | x | x
O=C(Nc1nnc(-c2ccco2)s1)C1CCCCC1 | i | 24.1 | i | -12.3 | x | x
CC(=O)c1cccc(NC(=O)CSc2nc3c(C)c(C)ccc3cc2C#N)c1 | x | 20.4 | x | 34.6 | x | x
Cn1c(N)c(C(=O)COC(=O)c2ccc(Cl)nc2)c(=O)n(C)c1=O | i | 6.2 | 7.54* | -17.8 | 21.9* | -30.5*
Cc1c(-n2cc(C(=O)O)c(=O)c3cc(F)c(N4CCCC4)c(F)c32)c(=O)n(-c2ccccc2)n1C | i | 11.8 | i | x | x | x
COC(=O)C1=C(C)NC(=O)/C1=C\c1cc(C)n(-c2c(C)cccc2C)c1C | i | x | i | 46.0 | 15.8* | i
CCOC(=O)N1CCN(c2cc(NCCC(=O)O)c3c4c(onc24)-c2ccccc2C3=O)CC1 | i | x | i | 0.4 | 25.7* | -60.1*
CN(CCO)c1nc(N)c2c(N)nc3c(c2c1C#N)CC(=O)N3C1CCCC1 | i | 19.8 | i | 17.8 | x | x
Cc1ccccc1CN1CCN(C(=O)c2ccco2)CC1 | i | x | i | x | x | x
O=C(O)/C=C/C(=O)Nc1ccc2c(c1)C(=O)c1cc(F)ccc1-2 | x | 8.1 | x | 30.3 | x | x
SMILES | CHT block | PGE2 EP2 inh | CHT PAM | EP2 mod | CHT activ conf | HEK293 MP dye
Brc1ccc(-n2cnnn2)cc1 | x | 9.3 | x | -28.8 | x | x
COC(=O)c1c(NC(=O)CSc2nc(C)cc(C)n2)sc2c1CCCC2 | x | 14.0 | x | 20.6 | x | x
COc1ccc2nc(SCC#N)c(C#N)cc2c1 | x | 20.1 | x | -14.4 | x | x
CC(=O)c1ccc(OCC(O)CN2CCC(C)CC2)cc1 (stereo unspecified) | i | 15.6 | i | 18.9 | x | x
CCOc1cccc(C(=O)Nc2cc(-c3nn4c(C)nnc4s3)ccc2C)c1 | i | 7.4 | i | 19.5 | x | x
CC(C)C(=O)N1CCC(n2nc(-c3ccco3)ccc2=O)CC1 | x | x | x | -12.7 | x | x
CCOC(=O)c1ccc2ncc(C(=O)OCC)c(NCCN(C)C)c2c1 | i | 4.5 | i | x | 35.8* | -36.4*
CCn1c(CSc2nc(C)cc(C)n2)nnc1SC(C)C(=O)Nc1ccccc1C (stereo unspecified) | x | 12.8 | x | -7.7 | x | x
CCN1/C(=C/c2cc[n+](C)cc2)C=Cc2cc(C)ccc21 | i | 8.9 | i | -14.7 | 20.6* | -61.1*
COc1ccc(-c2nc3cnccn3c2Nc2ccc3c(c2)OCO3)cc1 | i | 10.7 | 6.35* | -47.7 | 48.1* | -29.4*
Cc1cc(=O)n2c3ccccc3n(CC(O)CN3CCN(Cc4ccccc4)CC3)c2c1C#N (stereo unspecified) | i | 10.6 | 7.62* | -9.9 | 51.0* | -55*
CN(C)CCCn1c(NCc2ccc3c(c2)OCO3)nc2ccccc21 | i | 4.0 | i | -4.1 | 35.0* | -49.9*
COc1cc(C(=O)NCCNc2ncnc3sc4c(c23)CCCC4)cc(OC)c1OC | x | 8.3 | x | -49.9 | x | x
O=C(c1ccco1)N1CCN(c2ccnc3cc(Cl)ccc23)CC1 | i | 4.3 | i | -14.8 | 20.5* | -68.4*
Cc1c(C)n(-c2ccccc2)c2ncnc(NCCN(C)C)c12 | i | x | i | x | 46.2* | -41.7*
N#Cc1c(N)oc(-c2ccccc2)c1-c1ccccc1 | i | 24.9 | i | 21.6 | x | x
CCCCN(CCCC)CCNC(=O)CSCc1ccc(C)cc1 | i | 0.2 | i | 9.1 | 35.3* | i
Nc1nc(-c2ccccc2)c(-c2ccccc2)s1 | i | 7.8 | i | 37.5 | x | x
CCCC[C@@H]1C[C@H]1[C@@H](NC(=O)c1cccs1)c1ccc(Cl)cc1 | i | 8.6 | i | -30.0 | 28.6* | i
Cc1nnc(SCCn2c(N3CCN(C)CC3)nc3c2c(=O)n(C)c(=O)n3C)s1 | i | 1.6 | 7.66* | 30.4 | 46.2* | -70.2*
COc1ccc(-n2c(C)c(C)c3c(NCCN(C)C)ncnc32)cc1 | i | x | 7* | x | 45.2* | -33.4*
CC[C@H](Cn1nc(-c2cccs2)ccc1=O)NC(=O)CCn1cnc2ccccc21 | x | x | x | 48.3 | x | x
CCCC(=O)Nc1sc(C(=O)NC2CCCCC2)c(C)c1C(=O)OC | x | 20.3 | x | 18.0 | x | x
Cc1cc(C)c2c(c1)/C(=N\N=c1\sc3ccccc3n1C)C(=O)N2 | i | 2.8 | i | -11.5 | 23.5* | i
CCOc1cc(CNCCSc2nnnn2C)cc(Br)c1OCc1ccccc1 | i | 19.4 | 6.96* | -22.9 | 14.6* | i
COC(=O)c1ccccc1S(=O)(=O)N(Cc1cccnc1)Cc1cc2cc(C)ccc2[nH]c1=O | x | 12.6 | x | -13.5 | x | x
CCCC[C@H]1COCCS(=O)(=O)N1Cc1cccc([N+](=O)[O-])c1 | i | x | 6.51* | x | 12.6* | i
